From PubChem
Hits are enriched below; roughly 28% of the tested compounds scored in any of these assays.
CYP2C9 act = increases human cytochrome P450 2C9 activity. P11712. 96,000 compounds, 1.4% hits. activation factor at 5 µM. recombinant CYP2C9, luciferin-H conversion, luminescence; hits give high values; factor 1 = untreated enzyme, 0 = blocked. AID 1024;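 active means activation factor of 2 or more for CYP2C9 at a 5 µM dose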;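 further: 0 = sulfaphenazole-blocked wells and 1 = vehicle-only wells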
PLK1 PBD inh = inhibitors of human Plk1 polo box domain binding. P53350. Plk1 PBD phosphopeptide binding, fluorescence polarization. inhibition, %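 (tested at about 20 µM)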. 97,000 compounds, 0.13% hits; in the data active means inhibition above about 34%, passing the limit was not always enough
Target sequence (P53350 whole entry, looked up, the tested form may be a part): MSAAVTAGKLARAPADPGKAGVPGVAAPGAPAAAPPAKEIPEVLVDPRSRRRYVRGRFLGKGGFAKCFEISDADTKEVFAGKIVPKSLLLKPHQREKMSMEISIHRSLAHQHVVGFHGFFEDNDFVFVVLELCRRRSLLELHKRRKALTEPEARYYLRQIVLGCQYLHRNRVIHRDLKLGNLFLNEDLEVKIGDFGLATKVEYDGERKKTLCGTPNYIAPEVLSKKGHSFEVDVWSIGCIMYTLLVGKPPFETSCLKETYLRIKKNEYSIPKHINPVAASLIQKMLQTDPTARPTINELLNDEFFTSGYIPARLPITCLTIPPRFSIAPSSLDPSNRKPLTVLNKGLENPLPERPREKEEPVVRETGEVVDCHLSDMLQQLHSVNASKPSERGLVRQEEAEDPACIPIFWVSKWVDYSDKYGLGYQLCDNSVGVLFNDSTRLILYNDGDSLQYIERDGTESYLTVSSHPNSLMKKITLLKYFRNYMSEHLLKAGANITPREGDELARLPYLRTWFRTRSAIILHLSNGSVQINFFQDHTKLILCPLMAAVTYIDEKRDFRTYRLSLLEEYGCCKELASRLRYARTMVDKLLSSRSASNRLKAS
PLK1 kinase inh = PLK1 (human) kinase inhibition. P53350. AID 619. inhibition, % at 10 µM. 97,000 compounds, 0.53% hits. recombinant PLK1 kinase, TR-FRET peptide phosphorylation;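 active means inhibition of 50% or more in the single-concentration screen; inactive means inhibition below 50%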;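 further: 0% = DMSO max control and 100% = H-89 dihydrochloride min control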
CYP2C19 inhib = inhibitors of human CYP2C19 | P33261 | CYP2C19 Supersomes, luciferin-H EGE luminescence, 30 min | inhibition, % at 5 µM | 96,000 compounds, 21% hits | AID 778;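 active means CYP2C19 inhibition above a set limit at 5 µM in the primary screen, cut at about 50% in these data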;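 further: plate controls were negative control wells for no effect and 2.5 mM tranylcypromine positive control for full effect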
CYP2C9 inhib = human CYP2C9 inhibition. AID 777. CYP2C9 Supersomes, luciferin-H conversion, luminescence. P11712. inhibition, % at 5 µM. 96,000 compounds, 20% hits;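 active means blocking of liver enzyme CYP2C9 beyond about 50% at 5 µM, limit read from the data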
CYP2C19 act = increases human CYP2C19 enzyme activity | P33261 | activation factor at 5 µM | recombinant CYP2C19, luciferin-H EGE luminescence; hits give high values; 0 = fully inhibited enzyme, 1 = untreated enzyme | 96,000 tested, under 10 active;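 active means activation factor of at least 2 at 5 µM in the primary screen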;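 further: 0 = wells with 2.5 mM tranylcypromine and 1 = vehicle-only wells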
The depositor's hits bear a star; / = no result given.

SMILES	CYP2C9 act	PLK1 PBD inh	PLK1 kinase inh	CYP2C19 inhib	CYP2C9 inhib	CYP2C19 act
O=C(O)c1c(Cl)c(Cl)c(Cl)c(Cl)c1C(=O)N1CCOCC1	0.8	-9	-13	8	19	0.9
CCC(C)(C)n1nnnc1C(c1ccc(OC)c(OC)c1)N1CCN(c2ccc(OC)cc2)CC1 (stereo not given)	0.1	16	2	57*	88*	0.4
CCCn1c(SCC(=O)Nc2c(CC)cccc2CC)nnc1C(C)C	0.5	9	-5	58*	49	0.4
Cc1ccc(NCCC(=O)c2cccc([N+](=O)[O-])c2)c(C)c1	0.6	-15	-8	75*	38	0.2
c1ccc(CCNc2nc(-c3cccnc3)cs2)cc1	0.4	11	2	92*	59*	0.1
CCOc1cc(NS(=O)(=O)c2ccccc2)c(OCC)cc1NC(=O)c1ccco1	0.7	16	-6	3	25	1
COC(=O)c1cccc(COC(=O)CNC(=O)c2ccco2)c1	0.9	-3	-8	-5	11	1
CCOC(=O)c1cc2sccc2n1CC(=O)N1CCCC1	0.8	9	-11	44	24	0.6
COc1ccc(C)cc1NC(=O)c1ccc(S(=O)(=O)N2CCOCC2)cc1	3.6*	-6	1	5	-264	1
CCOc1ccc(NC(=O)c2ccccc2OCC(=O)c2ccccc2)cc1	0.1	12	-6	61*	88*	0.4
CCOC(=O)C1=C(c2ccccc2)OC(N)=C(C#N)C1C1CCCCC1 (stereo not given)	0.6	-13	-6	18	37	0.8
COc1ccccc1S(=O)(=O)Cc1ccc(C(=O)NCc2ccc3c(c2)OCO3)o1	0.3	7	-4	61*	75*	0.4
COC(=O)c1ccccc1NC(=O)CSc1nccn1C	0.9	-47	-4	85*	7	0.1
CCCCOc1ccc(C(=O)N2CC(C)OC(C)C2)cc1 (stereo not given)	1.3	-4	-4	6	-31	0.9
C/C(Cn1nnc([N+](=O)[O-])n1)=N\NC(=O)c1cccc(Cl)c1	0.9	-3	-8	6	6	0.9
CN1C(=O)c2ccccc2N(C)C1c1ccc2c(c1)OCO2 (stereo not given)	0.3	-14	-7	81*	69*	0.2
OC(Cn1cncn1)c1ccc(Cl)cc1 (stereo not given)	0.4	9	-4	95*	58*	0
COc1ccc2[nH]c(=O)c(CN(CCN(C)C)C(=O)NCc3ccccc3)cc2c1	0.9	-35	-6	3	8	1
CC(C)OC(=O)C1=C2SCC(=O)N2C(N)=C(C#N)C1	0.9	-12	-2	76*	6	0.2
COc1ccc(-n2c(Cc3cccn3C)nnc2SCC(=O)NCc2ccco2)cc1	0.7	/	/	-12	25	1.1
Cc1ccc(C(=O)OCC(=O)NCc2ccco2)cc1	0.6	-17	-1	6	38	0.9
O=C(CN1CCN(c2ccc(F)cc2)CC1)c1ccc2c(c1)OCO2	0.7	45	-8	33	31	0.7
COC(=O)c1ccccc1NC(=O)NCc1ccc2c(c1)OCO2	0.8	8	-6	52*	25	0.5
O=S(=O)(NC1CCc2ccccc21)c1ccc(S(=O)(=O)N2CCCC2)cc1 (stereo not given)	1.1	/	/	-16	-6	1.2
CCCCOc1ccccc1NC(=O)c1ccco1	1	-3	-12	52*	0	0.5
SMILES	CYP2C9 act	PLK1 PBD inh	PLK1 kinase inh	CYP2C19 inhib	CYP2C9 inhib	CYP2C19 act
CC(CC(=O)c1cccs1)CC(=O)c1cccs1	0.1	-2	-3	100*	93*	0
CCSc1nnc(NC(=O)Cc2ccc(OC)c(S(=O)(=O)N3CCOCC3)c2)s1	0.7	5	0	-4	30	1
CC1(C)Cc2c(c(N3CCOCC3)nc3sc4c(NN)ncnc4c23)CS1	0.9	-13	1	-18	10	1.2
CC(C)Sc1nnc(Nc2ccccc2)s1	0.4	-18	-9	69*	59*	0.3
Cn1c(CNC(=O)Cc2ccc3c(c2)OCO3)nnc1SCc1ccccc1	1.2	-23	1	21	-16	0.8
N#Cc1cc([N+](=O)[O-])ccc1Oc1cccc(/C=N/NC(=O)c2cccc(Cl)c2)c1	0.5	-9	-7	46	49	0.5
CC1=Nn2c(nc(-c3ccccc3)c2-c2ccccc2)NC(=O)C1Br (stereo not given)	1	-15	-4	11	-5	0.9
CN1C(=O)/C(=C/c2cn(CC(=O)N3CCCCC3)c3ccccc23)c2ccccc21	0	14	-4	75*	98*	0.2
O=C(O)C1CSCN1S(=O)(=O)c1cccc2nsnc12 (stereo not given)	1.3	/	/	5	-28	1
CC1(C(=O)NC2CCCCCCC2)CCC(=O)N1Cc1cccs1 (stereo not given)	1.3	16	-10	71*	-28	0.3
CC(=O)c1sc(N)c(C(=O)OC(C)C)c1C	0.6	-19	2	80*	45	0.2
CC1CCN(C2(O)C(=O)Nc3ccc([N+](=O)[O-])cc32)CC1 (stereo not given)	0.3	-2	-7	42	66*	0.6
COc1ccc2ccccc2c1C1CC(=O)N2CN(C)CSC2=C1C#N (stereo not given)	0.5	-1	0	9	46	0.9
CCOC(=O)C1CCN(c2cc(=O)n(C3CCCCC3)c(=O)[nH]2)CC1	0.8	5	-10	8	15	0.9
CC(=O)C1=C(O)C(=O)N(CCNCCO)C1c1ccccc1 (stereo not given)	1	-13	-8	0	0	1
Cc1cccc(OCCC(=O)NCC(c2ccco2)N2CCCCC2)c1 (stereo not given)	0.9	-28	-5	34	11	0.7
O=C(CSc1nnc(-c2ccccn2)n1Cc1ccco1)c1ccccc1	0.5	4	-1	-1	51*	1
Cc1cccc(N2CCN(C(=O)c3ccc(Cl)c(S(=O)(=O)NCc4ccco4)c3)CC2)c1C	0.2	-29	1	32	76*	0.7
CCOc1ncccc1C(=O)NCC1COc2ccccc2O1 (stereo not given)	0.1	-2	-7	88*	88*	0.1
CCCCOCCCNC(=O)c1cccs1	0.8	-14	-3	35	22	0.6
CC(C)C(NC(=O)CN1C(=O)c2ccccc2S1(=O)=O)C(C)C	1	-13	-13	36	-4	0.6
CCCc1cc(-c2[nH]ncc2-c2ccc3c(c2)OCCCO3)c(O)cc1OC	0	9	-5	86*	100*	0.1
COc1cccc(-c2noc(-c3cccnc3)n2)c1	0.8	7	0	24	18	0.8
COc1cc(OC)c(-c2nn3c(-c4cccnc4)nnc3s2)cc1OC	0.7	/	/	14	26	0.9
c1ccc2c(c1)nc1n2C2(N3CCOCC3)CCCC2C1N1CCOCC1 (stereo not given)	0	/	/	13	99*	0.9
Cc1ccc(C2CC2C(=O)NNC(=S)Nc2ccc(Cl)cc2)cc1 (stereo not given)	/	-3	0	/	/	/
Fc1ccc(Nc2nc(N3CCOCC3)c3ccccc3n2)cc1	0.3	/	/	76*	74*	0.2
